Laboratory results from PubChem BioAssay (EPA / NIEHS).
Inconclusive results are not listed. Activity calls are given as the source filed them. How the source made its calls, unless noted: active means hit-call score of the fitted dose curve at least 0.9, where 1 is the maximum; inactive means score below 0.9.

Legend:
[1] = ATG_TCF_b_cat_CIS: Attagene CIS-FACTORIAL HepG2 Assay for human T-Cell-Factor with beta-catenin (TCF/b-cat) (AID 2282965); conditions: HepG2 TCF/beta-catenin cis-reporter transcription, actives raise or lower the signal
Outline: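 HepG2 cells transiently transfected with multiple cis-promoter-regulated reporter transcription units, so endogenous transcription factor activity is measured. Reporter mRNA read 24 hours after dosing by RT-PCR, fluorescent labelling and capillary electrophoresis; bidirectional fitting against DMSO.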

[2] = ATG_TAL_CIS: Attagene CIS-FACTORIAL HepG2 Assay for human TAL Basal Promoter (AID 2282966); conditions: HepG2 Attagene cis-factorial TAL promoter reporter; actives raise or lower the signal;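 further: background control endpoint measuring basal TAL promoter reporter mRNA not a specific factor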
Outline: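 Endogenous transcription-factor activity is sensed in HepG2 cells through transfected cis-promoter reporter constructs. After 24 h dosing, reporter transcripts are quantified by RT-PCR and capillary electrophoresis. Gain or loss of signal is fitted relative to DMSO.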

[3] = ATG_TGFb_CIS: Attagene CIS-FACTORIAL HepG2 Assay for human Transforming Growth Factor (TGF) (AID 2282967); conditions: HepG2 Attagene CIS TGFb reporter, mRNA transcription; actives raise or lower the signal
Outline: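 Cells were dosed for 24 hours, after which total RNA was reverse-transcribed and reporter sequences amplified, labeled and sized by capillary electrophoresis. Activity was fitted in both directions against DMSO.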

[4] = target: Estrogen receptor (Homo sapiens) (UniProt P03372); test: ATG_ERa_TRANS: Attagene TRANS-FACTORIAL HepG2 Assay for human Estrogen Receptor alpha (ERa) (AID 2282970; active means hit-call score of the fitted dose curve at least 0.9, where 1 is the maximum); conditions: HepG2 Attagene TRANS ERa GAL4 reporter, mRNA
Estrogen receptor (Homo sapiens), sequence (P03372 whole entry, looked up, the tested form may be a part): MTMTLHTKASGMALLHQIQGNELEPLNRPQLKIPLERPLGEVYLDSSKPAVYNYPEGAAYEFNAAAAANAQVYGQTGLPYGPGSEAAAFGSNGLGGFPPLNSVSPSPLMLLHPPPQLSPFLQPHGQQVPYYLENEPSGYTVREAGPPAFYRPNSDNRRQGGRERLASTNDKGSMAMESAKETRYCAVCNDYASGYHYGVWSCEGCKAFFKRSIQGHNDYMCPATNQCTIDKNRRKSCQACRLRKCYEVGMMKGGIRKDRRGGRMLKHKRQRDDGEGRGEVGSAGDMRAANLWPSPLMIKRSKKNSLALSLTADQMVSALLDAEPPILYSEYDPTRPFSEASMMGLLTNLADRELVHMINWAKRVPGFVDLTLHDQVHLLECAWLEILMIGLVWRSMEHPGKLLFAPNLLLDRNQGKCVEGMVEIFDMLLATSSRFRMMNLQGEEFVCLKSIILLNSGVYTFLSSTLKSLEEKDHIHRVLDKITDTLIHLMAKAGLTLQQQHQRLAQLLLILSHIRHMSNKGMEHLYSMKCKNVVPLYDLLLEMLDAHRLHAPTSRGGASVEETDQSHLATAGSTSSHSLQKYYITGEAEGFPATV
Outline: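 Transfected HepG2 cells carrying GAL4-UAS-driven reporter units were dosed for 24 hours. Total RNA was reverse-transcribed, reporter sequences PCR-amplified, FAM-labelled, HpaI-digested and resolved by capillary electrophoresis. Increases over DMSO control defined activity.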

[5] = target: X-box-binding protein 1 (Homo sapiens) (UniProt P17861); test: ATG_Xbp1_CIS: Attagene CIS-FACTORIAL HepG2 Assay for human X-box Binding Protein 1 (XBP1) (AID 2282972); conditions: HepG2 XBP1 cis-element reporter, Attagene multiplex; actives raise or lower the signal
X-box-binding protein 1 (Homo sapiens), sequence (P17861 whole entry, looked up): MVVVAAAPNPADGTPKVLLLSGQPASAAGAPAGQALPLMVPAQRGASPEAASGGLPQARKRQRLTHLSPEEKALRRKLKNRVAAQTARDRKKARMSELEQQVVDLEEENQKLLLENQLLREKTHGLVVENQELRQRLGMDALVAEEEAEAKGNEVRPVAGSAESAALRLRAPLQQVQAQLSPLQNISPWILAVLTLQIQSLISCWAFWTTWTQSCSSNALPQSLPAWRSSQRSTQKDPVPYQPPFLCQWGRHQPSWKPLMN
Outline: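 Reporter transcripts were quantified by RT-PCR with fluorescent primer extension and capillary electrophoresis after 24 h chemical exposure. Cells: transiently transfected HepG2 carrying cis-regulated reporter constructs; data fitted bidirectionally relative to DMSO.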

[6] = ATG_VDRE_CIS: Attagene CIS-FACTORIAL HepG2 Assay for human Vitamin D Receptor Element (VDRE) (AID 2282968); conditions: HepG2 VDRE cis-reporter transcription, actives raise or lower the signal
Outline: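 Steps: transfect HepG2 with multiple reporter transcription units; dose chemicals 24 h; isolate RNA; RT-PCR; label with 6-FAM primer extension; HpaI digest; capillary electrophoresis. Curves fitted both directions against DMSO.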

[7] = target: Nuclear receptor subfamily 1 group I member 3 (Homo sapiens) (UniProt Q14994); test: ATG_CAR_TRANS: Attagene TRANS-FACTORIAL HepG2 Assay for human Constitutive Androstane Receptor (CAR) (AID 2282969; active means hit-call score of the fitted dose curve at least 0.9, where 1 is the maximum;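 further: activators raise reporter mRNA above DMSO so AC50 marks induction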); conditions: HepG2 Attagene TRANS-FACTORIAL CAR reporter
Nuclear receptor subfamily 1 group I member 3 (Homo sapiens), sequence (Q14994 whole entry, looked up, the tested form may be a part): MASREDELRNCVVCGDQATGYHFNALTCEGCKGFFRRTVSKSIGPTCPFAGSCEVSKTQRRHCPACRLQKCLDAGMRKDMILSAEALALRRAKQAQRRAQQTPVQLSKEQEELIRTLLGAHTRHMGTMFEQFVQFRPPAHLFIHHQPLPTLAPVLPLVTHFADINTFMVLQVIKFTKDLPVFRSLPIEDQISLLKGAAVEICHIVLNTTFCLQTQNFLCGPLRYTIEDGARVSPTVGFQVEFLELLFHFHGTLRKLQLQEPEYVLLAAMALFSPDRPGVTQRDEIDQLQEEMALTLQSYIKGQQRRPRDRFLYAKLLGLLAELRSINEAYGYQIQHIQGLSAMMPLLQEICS
Outline: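 Steps: transient transfection of HepG2 with multiple GAL4-UAS reporter units; 24 h compound incubation; RNA isolation, RT-PCR, 6-FAM primer extension, HpaI digest; capillary electrophoresis. Gain-of-signal relative to DMSO negative control.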

[8] = target: Steroid hormone receptor ERR1 (Homo sapiens) (UniProt P11474); test: ATG_ERRa_TRANS: Attagene TRANS-FACTORIAL HepG2 Assay for human Estrogen-Related Receptor alpha (ERRa) (AID 2282971; active means hit-call score of the fitted dose curve at least 0.9, where 1 is the maximum); conditions: HepG2 Attagene TRANS reporter, ERRa transactivation
Steroid hormone receptor ERR1 (Homo sapiens), sequence (P11474 whole entry, looked up, the tested form may be a part): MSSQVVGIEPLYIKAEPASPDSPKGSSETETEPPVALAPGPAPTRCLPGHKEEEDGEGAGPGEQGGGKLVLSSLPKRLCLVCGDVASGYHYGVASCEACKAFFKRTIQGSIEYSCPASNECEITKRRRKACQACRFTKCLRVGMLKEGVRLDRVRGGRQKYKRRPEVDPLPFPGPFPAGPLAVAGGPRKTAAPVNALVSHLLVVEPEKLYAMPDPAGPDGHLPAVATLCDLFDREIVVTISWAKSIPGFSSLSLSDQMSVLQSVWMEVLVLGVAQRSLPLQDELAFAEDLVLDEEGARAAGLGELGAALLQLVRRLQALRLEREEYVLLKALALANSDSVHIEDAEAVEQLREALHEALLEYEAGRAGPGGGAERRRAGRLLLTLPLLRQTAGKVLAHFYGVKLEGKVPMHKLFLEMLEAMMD
Outline: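 HepG2 cells were transiently transfected with multiple GAL4-UAS reporter units, then dosed with compound for 24 h. Total RNA was reverse-transcribed, reporter cDNA PCR-amplified and fluorescently labelled, and fragments resolved by capillary electrophoresis; induction was compared with DMSO.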

[9] = ATG_GAL4_TRANS: Attagene TRANS-FACTORIAL HepG2 Assay for GAL4 (Internal Marker) (AID 2282976; active means hit-call score of the fitted dose curve at least 0.9, where 1 is the maximum); conditions: HepG2 Attagene TRANS GAL4 internal marker reporter
Outline: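 Fluorescence from capillary electrophoresis of labelled RT-PCR products quantifies reporter mRNA induction after 24 h dosing of HepG2 cells carrying transfected GAL4-UAS reporter transcription units. Vehicle DMSO serves as baseline.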

[10] = ATG_M_19_TRANS: Attagene TRANS-FACTORIAL HepG2 Assay for M19 Transcription Factor (Internal Marker) (AID 2282974; active means hit-call score of the fitted dose curve at least 0.9, where 1 is the maximum); conditions: HepG2 Attagene TRANS-FACTORIAL M19 internal marker reporter
Outline: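 Cells: human HepG2, transiently transfected with multiplexed reporter transcription units. Exposure: 24 h. Detection: RT-PCR of reporter mRNA with capillary electrophoresis. Analysis: gain-of-signal vs DMSO.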

Measured: AC50

CCCCNS(=O)(=O)c1ccc(C)cc1
inactive: [1] | [2] | [3] | [4] | [5]

C=CCCCCCCCCC=O
not listed: [3] | [10]
inactive: all other assays above

N=C1C=CC(=C(c2ccc(N)cc2)c2ccc(N)cc2)C=C1
inactive: [2] | [3] | [4] | [10]
active: [1] 26.5 µM | [5] 25.3 µM

CCCC1CCCC(=O)O1 (configuration not stated)
not listed: [6] | [8] | [9]
inactive: all other assays above

COc1ccc(C(=O)c2ccccc2)c(O)c1
inactive: [1] | [2] | [5] | [9]
active: [3] 156 µM | [4] 6.43 µM

Cc1ccc2c(c1)CCCN2
inactive: [1] | [2] | [3] | [7] | [4] | [5]

CCc1occc(=O)c1O
inactive: [1] | [2] | [3] | [4] | [5] | [9]

CN(C)c1ccc2nc3ccc(=[N+](C)C)cc-3sc2c1
inactive: [1] | [2] | [7] | [4] | [5] | [10]

CC(C)C(=O)OCCOc1ccccc1
inactive: [1] | [2] | [6] | [5] | [10]

C=CCCCCCCCCO
inactive: [1] | [2] | [6] | [4] | [5] | [9]

CCCCCCC=O
inactive: [1] | [2] | [6] | [5] | [10]
active: [4] 19 µM

CC1CCC(C(C)(C)S)C(=O)C1 (configuration not stated)
inactive: [1] | [2] | [6] | [4] | [5] | [10]

CCN(CC)c1cccc(C)c1
not listed: [3] | [7] | [10]
inactive: all other assays above

[Cl][Eu]([Cl])[Cl]
active: [4] 36.6 µM
inactive: [1] | [2] | [6] | [5]

CC(=O)CCC=C(C)C
inactive: [1] | [2] | [6] | [4] | [5]

COc1ccc(C(=O)/C(Br)=C\C(=O)O)cc1
active: [6] 35.7 µM
inactive: [1] | [2] | [4] | [8] | [5]

COC(OC)(C(=O)c1ccccc1)c1ccccc1
active: [3] 138 µM | [6] 5.89 µM | [4] 0.817 µM
not listed: [1]
inactive: all other assays above

C=CCNCC=C
inactive: [1] | [2] | [6] | [4] | [5] | [10]

CCC(C)C(=O)OC (configuration not stated)
inactive: [1] | [2] | [6] | [8] | [5] | [10]

CC(=O)OCCc1ccccc1
inactive: [1] | [2] | [6] | [7] | [4] | [5]

O=C(C=Cc1ccccc1)OCCc1ccccc1
active: [6] 28 µM | [4] 29.4 µM
not listed: [3] | [8]
inactive: all other assays above

CCC(C)(O)CCCC(C)C (configuration not stated)
not listed: [3] | [6] | [8]
inactive: all other assays above

Cc1noc(NS(=O)(=O)c2ccc(N)cc2)c1C
inactive: [1] | [2] | [7] | [4] | [5]

CC(C)=NNC(N)=S
inactive: [1] | [2] | [6] | [5] | [9]

C=C(C)[C@@H]1CC=C(C)CC1
inactive: [1] | [2] | [5]

Cn1ccnc1
not listed: [3] | [4] | [9]
inactive: all other assays above

CC/C=C\C/C=C\C/C=C\CCCCCCCC(=O)OC
active: [1] 64.9 µM
not listed: [3] | [7] | [8]
inactive: all other assays above

C1CNCCN1
inactive: [1] | [2] | [6] | [4] | [5] | [9]

NC(=O)Nc1ccccc1
inactive: [1] | [2] | [6] | [8] | [5]

CC=CC(=O)OCC(C)C
inactive: [1] | [2] | [6] | [4] | [5] | [10]

Cc1ccc(C)c(OCCCC(C)(C)C(=O)O)c1
inactive: [1] | [2] | [5] | [9]
active: [4] 20.2 µM

CCCC=C(C=O)CC
inactive: [1] | [2] | [6] | [4] | [5] | [10]

c1ccc2sc(SSN3CCOCC3)nc2c1
active: [5] 100 µM
inactive: [1] | [2] | [6] | [4]

O=C1CCCN1C1CCCCC1
not listed: [3] | [8] | [9]
inactive: all other assays above

CC(C=O)c1ccccc1 (configuration not stated)
inactive: [1] | [2] | [4] | [5] | [9]
active: [6] 9.33 µM

O=C(OCc1ccccc1)c1ccc(O)cc1
inactive: [2]
active: [1] 124 µM | [4] 26.7 µM | [5] 147 µM

O=C(Oc1ccccc1)c1ccccc1C(=O)Oc1ccccc1
active: [1] 51.4 µM
inactive: [2] | [4] | [5] | [9]

[Cl][Sc]([Cl])[Cl]
not listed: [3] | [4] | [8]
inactive: all other assays above

O=C1CCCCC1C1CCCCC1 (configuration not stated)
inactive: [1] | [2] | [6] | [4] | [5] | [9]

CC(=O)CC(=O)Nc1ccccc1C
inactive: [1] | [2] | [6] | [7] | [8] | [5]

CC(C)c1ccc(O)c(C(C)C)c1
active: [4] 33.4 µM
inactive: [1] | [2] | [6] | [7] | [5]

C=C(C)OC(C)=O
not listed: [1]
inactive: all other assays above

Nc1ccc(O)c([N+](=O)[O-])c1
inactive: [1] | [2] | [6] | [4] | [8] | [5]

Cc1cc(=O)[nH]c(=O)[nH]1
inactive: [1] | [2] | [6] | [5]

CC(=O)/C=C/C1C(C)=CCCC1(C)C (configuration not stated)
inactive: [2] | [3] | [5] | [10]
active: [6] 13.3 µM | [4] 24.2 µM

CCCCCCO
inactive: [2] | [3] | [6] | [4] | [5]

Oc1ccccc1Cc1ccccc1O
inactive: [2] | [3] | [9]
active: [6] 133 µM | [4] 18.1 µM | [5] 144 µM

CCOc1ccc(NC(N)=O)cc1
not listed: [1] | [8] | [10]
inactive: all other assays above

CCOC(=O)[C@H](O)[C@@H](O)C(=O)OCC
not listed: [1] | [8]
inactive: all other assays above

CN1CCN(C)CC1
inactive: [2] | [3] | [6] | [4] | [5] | [10]

COc1ccc(-c2coc3cc(O)cc(O)c3c2=O)cc1
inactive: [2] | [3] | [9]
active: [6] 27 µM | [4] 0.432 µM | [5] 100 µM

CC1(C)CCC[C@]2(C)[C@H]3CC(=O)O[C@]3(C)CC[C@@H]12
inactive: [2] | [3] | [5] | [10]
active: [4] 2.7 µM

CCCSSCCC
not listed: [1] | [8] | [10]
inactive: all other assays above

Cc1ccc([N+](=O)[O-])cc1N
inactive: [2] | [3] | [6] | [4] | [5] | [9]

Nc1nc(N)nc(-c2ccccc2)n1
inactive: [2] | [3] | [7] | [4] | [5] | [10]

Cc1c[nH]c(=O)[nH]c1=O
inactive: [2] | [3] | [6] | [5]

CC(C)c1ccc2ncccc2c1
inactive: [2] | [3] | [7] | [4] | [8] | [5]

CCCCNC(=S)NCCCC
inactive: [2] | [3] | [6] | [4] | [5] | [9]

CCCCOCCOCCOC(C)=O
not listed: [1] | [7] | [9]
inactive: all other assays above

C=C(C)C(=O)OCCOC(=O)C(=C)C
not listed: [1] | [7] | [10]
inactive: all other assays above

N#Cc1ccc(C(c2ccc(C#N)cc2)n2cncn2)cc1
inactive: [2] | [6] | [4] | [5] | [10]

C[Si](C)(C)N[Si](C)(C)C
inactive: [2] | [3] | [6] | [4] | [5]
